# Hits are enriched below; roughly 1.8% of the tested compounds scored in any of these assays.
# GRK2 inh: inhibitors of human GRK2 displacing RNA aptamer | AID 488847 | bead flow cytometry, FAM-aptamer displacement from GRK2 | inhibition of aptamer binding, % at 10 µM | 330,000 tested, 0.59% active;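 active = inhibition of aptamer binding above 40%, roughly 3 SD of noise, on plates passing a quality check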;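 note: median bead fluorescence of bound FAM aptamer so fluorescent compounds give negative values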
# PKD1 kinase inh: blocks activity of human protein kinase D1; Q15139; PKD1 kinase fluorescence polarization assay; inhibition, % (no concentration beside the values); 200,000 tested, 0.056% active; AID 797
# HDAC3 inh: human HDAC3 inhibition; AID 2718; recombinant HDAC3, fluorogenic peptide/trypsin coupled, fluorescence; inhibition, % at 8.3 µM; 320,000 tested, 0.15% active; in the data active = inhibition above about 26%, passing the limit was not always enough; inconclusive = no clear call, values can overlap the other calls
# VLA-4 inh: inhibition in a human VLA-4 binding assay | P13612 | VLA-4 expressing cells, ligand binding flow cytometry | inhibition, % (about 7 µM as worked out from the volumes in the protocol) | 330,000 tested, 0.2% active
# DSG3 Ab inh: human desmoglein-3 autoantibody binding inhibition. AID 588358. DSG3-coupled beads, scFv-anti-DSG3-GFP binding, flow cytometry; stronger effect = lower value. 310,000 tested, 0.48% active. binding (percent of control), % at 10 µM;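 active = binding more than 3 SD below its plate's average and above zero; inconclusive = below that plate limit but binding exactly zero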;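 note: hits lower antibody fragment binding to DSG3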
# LANA-H2B inh: blocks KSHV LANA binding to histone H2A/H2B. Q9QR71. inhibition, % (no concentration beside the values). cell-free LANA-H2A/H2B peptide, fluorescence polarization. 320,000 tested, 0.6% active; in the data active = inhibition mostly above about 10%, no sharp cut-off; inactive = mostly below about 6.7%
# VLA-4 allo CP: human VLA-4 allosteric modulation in cherry picked compounds; shares compounds with VLA-4 inh; U937 cells, HUTS-21 LIBS mAb binding, flow cytometry; LDV ligand present at threefold Kd; inhibition, % at 6.7 µM; 1,300 tested, 2% active; in the data active = inhibition above about 40%
# Numbers stand for hits; - = inactive; ? = inconclusive; . = no result given. Cut-off read from the data, not from the text of the source, unless noted: active = inhibition above about 50%; inactive = the rest.
SMILES,GRK2 inh,PKD1 kinase inh,HDAC3 inh,VLA-4 inh,DSG3 Ab inh,LANA-H2B inh,VLA-4 allo CP
COc1ccc2cc1Oc1ccc(cc1)CC1c3c(cc(OC)c4c3Oc3cc5c(cc3O4)CCNC5C2)CCN1C (stereo unspecified),-,.,-,52,-,-,-
O=C(O)CSc1ncnc2sc(-c3ccccc3)cc12,-,-,-,-,-,-,.
COC(=O)c1c(C(=O)OC)c(-c2ccc(F)cc2)n2c1CS(=O)(=O)C2,-,.,-,-,-,-,-
c1ccc(-c2nn3cnnc3c3ccccc23)cc1,-,-,-,-,-,-,-
COc1ccccc1NC(=O)CN(c1ccc(C)cc1)S(=O)(=O)c1c(C)n[nH]c1C,-,-,-,-,-,-,-
CCN(C[C@H]1N[C@@](Cc2ccccc2)(C(=O)OC)[C@H]2C(=O)N(Cc3ccccc3)C(=O)[C@@H]12)S(=O)(=O)c1ccc(F)cc1,-,.,-,-,-,-,.
CCC(=O)Nc1ccc2c(c1)N(C(C)=O)c1ccccc1CC2,-,.,-,-,-,-,.
Cc1cc(C(=O)N2CCN(C(=O)c3ccco3)CC2)ccc1[N+](=O)[O-],-,-,-,51,-,-,-
CN(C)C(=O)c1ccc(NC(=O)c2ccccc2SCC(=O)N2CCCC2)cc1,-,.,-,-,-,-,.
CCOC(=O)N1CCN(c2nc3ccc(C(=O)c4ccccc4)cc3n3cnnc23)CC1,-,.,-,-,-,-,.
O=C(Nc1ccc(F)cc1)c1ccc2c(c1)S(=O)(=O)N=C1CCCCCN12,-,.,-,-,.,.,.
CC(OC(=O)C(C)N1C(=O)C2C3C=CC(C4CC34)C2C1=O)C(=O)c1ccccc1 (stereo unspecified),-,-,-,58,-,-,-
CCc1ccc([C@H]2C(C(=O)O)=C[C@@H](CC3CCCC3)N2S(=O)(=O)c2ccc(C)cc2)cc1,-,.,.,-,-,.,-
COC(=O)c1ccc(CSc2ccc3nnc(-c4ccccn4)n3n2)o1,-,-,-,54,-,-,-
S=C(NCCN(C1CCCCC1)C1CCCC1)Nc1cccc(Cl)c1,-,.,-,-,-,-,.
COC(=O)c1ccc(N2CCN(c3ccccc3)CC2)c(N)c1,-,.,-,-,-,-,-
O=C(C1CCC(CNS(=O)(=O)c2cccc3cccnc23)CC1)N1CCc2ccccc21 (stereo unspecified),-,-,-,53,-,-,-
CC(=O)[C@@]1(O)CC[C@H]2[C@@H]3CCC4=CC(=O)CC[C@]4(C)[C@H]3[C@@H](O)C[C@@]21C,-,-,-,53,-,-,-
COc1cc(/C=N/NC(=O)c2sc(N)c(C#N)c2C)ccc1O,-,-,-,-,-,-,.
C/C(=N\NC(=S)NCc1ccccc1)c1cccc(Br)c1,-,-,-,-,-,-,.
O=C(COC(=O)c1ccccc1Br)Nc1ccc(F)cc1,-,-,-,-,-,-,-
CCOC(=O)N1CCN(c2nc(C)c3c(n2)CC(C)CC3=O)CC1 (stereo unspecified),-,-,-,53,-,-,-
O=C(COC(=O)c1ccc(O)cc1)Nc1ccccc1,-,.,-,-,-,-,-
Cc1sc2ncnc(NCCCN3CCCC3=O)c2c1C,-,-,-,-,-,-,.
CN1CCN(c2nc(-c3ccccc3)c3cc(Cl)ccc3n2)CC1,-,-,-,-,-,-,.
SMILES,GRK2 inh,PKD1 kinase inh,HDAC3 inh,VLA-4 inh,DSG3 Ab inh,LANA-H2B inh,VLA-4 allo CP
O=C(c1ccc2nc(N3CCOCC3)sc2c1)N1CCN(C(=O)c2ccco2)CC1,-,-,-,-,-,-,-
CCOc1ccc(-n2nc(C(=O)NCCOC)c3ccccc3c2=O)cc1,-,-,-,-,-,-,.
O=C(Nc1ccccc1OC(=O)c1ccc(Cl)cc1)c1ccc(Cl)cc1,-,-,-,-,-,-,.
CCOC(=O)N1CCN(C(=O)c2cccc(NC3=NC4CS(=O)(=O)CC4S3)c2)CC1 (stereo unspecified),-,-,-,-,-,-,-
COc1cccc(N2CCN(C(=O)c3ccc(Cl)c(NC4=NC5CS(=O)(=O)CC5S4)c3)CC2)c1 (stereo unspecified),-,.,-,-,-,-,-
Cc1cc(C)n2nc(CCCCc3nc4nc(C)cc(C)n4n3)nc2n1,-,-,-,-,.,-,.
O=C(O)c1cc(N/N=C/c2ccc(N3CCOCC3)s2)ccc1Cl,-,-,.,-,-,.,.
O=C(CNC(=O)c1ccc(-c2ccccc2)cc1)OCc1c(Cl)cccc1Cl,-,-,-,52.5,-,-,-
C/C(=N\NC(=O)Cc1c(C)[nH][nH]c1=O)c1ccc2ccccc2c1,-,-,-,61,.,-,-
COCCNC(=O)/C(C#N)=C/c1cc(Br)c(O)c(OC)c1,43,-,-,-,-,-,-
Cc1cc(C=O)c(C)n1-c1sc2c(c1C(=O)O)CCCC2,-,-,-,52,-,-,-
Nc1cc(C(=O)OCC(=O)NCCC2=CCCCC2)ccc1Cl,-,.,-,-,-,-,-
CNC(=O)c1c[nH]n2c(=O)c(Cc3ccccc3F)c(C)nc12,-,-,-,-,-,-,.
O=C(COC(=O)c1ccc[nH]c1=O)NCCCc1ccccc1,-,.,-,-,.,-,.
Cc1cc(=O)nc2c3ccccc3n(CC(=O)NC(C)c3ccc4c(c3)OCCO4)n12 (stereo unspecified),-,.,-,-,-,-,.
CN(C)S(=O)(=O)c1ccc(C(=O)NCc2cccs2)cc1,-,-,-,-,-,-,.
CSc1ccccc1NC(=O)COC(=O)Cn1cc(C(F)(F)F)ccc1=O,-,.,-,-,.,-,.
Cc1c(C)c2c(OCC(=O)N[C@@H](Cc3ccccc3)C(=O)O)cc3c(c2oc1=O)CCC(C)(C)O3,-,.,-,64.3,-,-,-
CCN(CC)C(=O)Cn1c(=O)oc2ccccc21,-,.,-,-,-,-,-
Cc1ccc(C)c(NC(=O)CN(C)C(=O)CN2C(=O)C3CCCCC3C2=O)c1 (stereo unspecified),-,.,-,-,-,-,.
O=C(Cn1c(C(=O)OCCO)cc2ccccc21)c1ccccc1,-,.,-,-,-,-,.
CCOc1c(OC)cccc1C1CC(=O)Nc2cc(OC)c(OC)cc21 (stereo unspecified),-,-,-,-,-,-,-
Cc1ccccc1CNC(=O)c1ccc2nc(N3CCOCC3)sc2c1,-,.,-,-,-,-,-
Cc1ccc(NC(=O)CN(c2ccc(C)cc2)S(=O)(=O)c2cccc3nonc23)cc1,-,-,-,-,-,-,-
CCCS(=O)(=O)N1CCC(C(=O)NC2CCC(C)CC2)CC1 (stereo unspecified),-,-,-,93,-,-,-
COc1ccc([C@@]2(O)c3c(ccc(CC=C(C)C)c3O)NC(=O)[C@@H]2OC)cc1,-,.,-,-,-,-,-
O=C(Cc1ccccc1)Nc1cccc(N2C(=O)C=CC2=O)c1,-,-,-,60,-,-,-

# Compound activity from PubChem BioAssay.
